Bioassay records as filed in PubChem BioAssay.
Gal4-VP16 FLuc = Gal4-VP16 reporter inhibition counter-screen; Drosophila S2 Gal4-VP16 UAS-luciferase, luminescence, 20 h; Potency, µM (highest dose often 53.6 µM), inactives show at the highest dose activity, negative = inhibition, hits mostly inhibitors; hit rate 3.5% among 310,000;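 note: Gal4-VP16 expression switched on by copper sulfate through the metallothionein promoter; potency is the fitted concentration of half-maximal effect; % is set by controls: 0 for no effect and ±100 for the full control effect; nearly all actives have a fitted effect of over 50% in size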
RORg inh = ROR gamma (mouse) transcription inhibition | P51450 | Drosophila S2 Gal4-RORgamma UAS-luciferase reporter, 20 h | Potency, µM (highest dose often 53.6 µM), without a hit: at the highest dose activity change, negative = inhibition, usual class: inhibitors | hit rate 5.4% among 310,000 | AID 2551; note: potency is the fitted concentration of half-maximal effect; % is set by controls: 0 for no effect and ±100 for the full control effect; nearly all actives have a fitted effect of over 60% in size
Target sequence (P51450 whole entry, looked up, the tested form may be a part): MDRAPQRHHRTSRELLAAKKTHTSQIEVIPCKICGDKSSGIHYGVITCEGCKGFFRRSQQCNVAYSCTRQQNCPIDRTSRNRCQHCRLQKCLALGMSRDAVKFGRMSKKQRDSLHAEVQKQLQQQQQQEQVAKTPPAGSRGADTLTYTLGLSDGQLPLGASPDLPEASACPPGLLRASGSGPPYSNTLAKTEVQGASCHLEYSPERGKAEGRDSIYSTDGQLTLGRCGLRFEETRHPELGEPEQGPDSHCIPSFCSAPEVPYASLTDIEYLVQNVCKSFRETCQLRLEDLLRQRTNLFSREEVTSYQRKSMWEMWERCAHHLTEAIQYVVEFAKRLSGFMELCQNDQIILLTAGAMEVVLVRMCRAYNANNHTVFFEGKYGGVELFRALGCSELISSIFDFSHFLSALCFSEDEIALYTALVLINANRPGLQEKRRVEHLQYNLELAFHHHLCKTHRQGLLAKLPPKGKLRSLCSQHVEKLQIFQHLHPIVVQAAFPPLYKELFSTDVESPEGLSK
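Luminescence from a UAS-regulated Photinus luciferase reporter in stably transfected Drosophila Schneider cells is measured; decreased signal marks ROR gamma inhibition. Fusion expression is induced by 700 uM copper sulfate for 20 hr.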
MCF10A rereplic = inducers of DNA re-replication in MCF 10A breast cells. MCF 10A DNA re-replication, Hoechst nuclear intensity, 48 h. hit rate 2.9% among 350,000. Potency, µM (titrated, usually from 46.1 µM), inactives show at the top dose activity, positive = re-replication, most hits filed as activators. AID 624296; note: potency is the fitted concentration of half-maximal effect; % of control where 0% means no effect; nearly all actives have a fitted effect of over 50% in size
SW480 rerep = induces DNA re-replication in SW480 colon adenocarcinoma cells. SW480 DNA re-replication, Hoechst DNA content imaging, 48 h. Potency, µM (highest dose often 46.1 µM), without a hit: top-dose re-replication activation, usual class: activators. hit rate 1.8% among 340,000. AID 624297; note: potency is the fitted concentration of half-maximal effect; % of control where 0% means no effect; nearly all actives have a fitted effect of over 55% in size
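SW480 cells exposed to compounds for 48 hr at 37 C, 5% CO2, then Hoechst-stained 40 min. Nuclear DNA content imaged by fluorescence scanning (405 nm excitation, 500-530 nm emission); re-replication scored as increased high-intensity nuclei.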
IL-1B inflam inh = blocks inflammasome-driven IL-1 beta release | THP-1 LPS/ATP IL-1B secretion, AlphaLISA, 16 h; active compounds read low | activity change, % at 57.5 µM | hit rate 4.7% among 360,000; in the data active = activity change below about -50%; inconclusive = mostly about -30% to -49%; note: % is set by controls: 0 for no effect and ±100 for the full control effect
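Secreted IL-1B measured by AlphaLISA bead assay after 16 h compound exposure of THP-1 cells; compounds (final up to 57.5 uM) added 1 h before LPS (250 ng/mL) and ATP (1.25 mM) stimulation; lower signal means less secretion.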
Numbers without * were called inactive; i = inactive; ? = inconclusive; / = no result given; ! = not confirmed by another sample; [ ] = another dose, or the depositor's remark. Most compounds without a hit are left out; they make up all but 11% or so of the library. Unless noted, calls come from the whole dose curve; as a rule, active = well fitted curve in the direction sought with a large enough effect; inconclusive = small, poorly fitted or top-dose-only effect, or another doubt; inactive = no such curve, though single readings can be large; an effect the other way counts as inactive or inconclusive.

SMILES	Gal4-VP16 FLuc	RORg inh	MCF10A rereplic	SW480 rerep	IL-1B inflam inh
COc1ccc(C(CNC(=O)c2nn(-c3ccccc3)c(=O)c3ccccc23)N2CCOCC2)cc1 (centres undefined)	/	/	5%	-33%	40
O=C(Cc1cccc(C(F)(F)F)c1)NCc1ccc(Cl)cc1Cl	-18%	40%	?	-3%	-66*
Cc1cc(=O)n2nc(N3CCCC(C(=O)NCc4ccc(F)cc4)C3)sc2n1 (centres undefined)	7%	4%	-1%	-3%	-1
COc1ccc(C2=NN(c3ccc(C(=O)O)cc3)C(c3ccc(OC)c(OC)c3)C2)cc1 (centres undefined)	-15%	7.1µM*	3.3µM*	18µM*	-17
Cc1ccc(CN2CCN(/N=C\C(Br)=C\c3ccccc3)CC2)cc1	?	38%	?	?	-78*
Cc1cc(C)cc(SCc2noc(C(=O)NC(C)C)c2C(=O)O)c1	?	?	-15%	?	-8
O=[N+]([O-])c1ccc(NC(=S)NCCc2ccccc2)cc1	16%	-12%	?	?	-93*
O=C(NC12CC3CC(CC(C3)C1)C2)N1CCN(c2nc(-c3ccccc3)cs2)CC1	?	35%	?	-1%[9.22 µM]	?
CCOc1ccccc1CNCc1ccc(F)cc1	5%	15%	-9%	-1%	-51*
COc1ccc(C(=C2C(=O)Nc3ccccc32)c2ccc(OC)cc2)cc1	5%	22%	/	/	/
C/C(=N\NC(=O)CSCc1ccccc1Cl)c1cc(O)ccc1O	11µM*	5µM*	?	?	40
COc1ccc(C(=O)CCS(=O)(=O)c2ccc(F)cc2)cc1OC	-11%	-5%	/	/	/
COc1ccc(N2C(=O)CC(Sc3nc(C)cc(C)n3)C2=O)cc1OC (centres undefined)	?	-3%[1.91 µM]	-4%	-28%	17
Cc1ccc(NC(=O)c2ccc(CSc3nnc(-c4ccncc4)n3C)cc2)cc1	7%	29%	15%	3%	5
COc1cc(Nc2ccc(S(=O)(=O)N3CCN(C)CC3)cc2[N+](=O)[O-])cc(OC)c1	/	/	2%	3.3µM*	-29
CC(C)(C)c1ccc(-n2ncc3c2CCCC3NC(=O)CN2CCCC2=O)cc1 (centres undefined)	7.1µM*	?	8%	-2%	i
CC1(C)Cc2c(c(-c3ccco3)nc3sc4c(NCC5CCCO5)ncnc4c23)CO1 (centres undefined)	-19%	-9%	23µM*	?	-6
COC(=O)C12CC3(CCC4C5C(C(OCc6ccccc6)C41)C52)OCCO3 (centres undefined)	0%[10 µM]	16%[10 µM]	/	/	/
CCc1cc2c(nc1CC)CCN(CC/C(C)=N/O[C@@H](C)c1cn([C@@H]3COC[C@@H]3O)nn1)C2	-3%[10 µM]	0%[10 µM]	/	/	/
Cc1cc(C)cc(NC(=O)COc2coc(CN3CCc4ccccc4C3)cc2=O)c1	/	/	9%	1%	8
Cc1cc2nc(NCCCO)n(CC(=O)c3cc(C(C)(C)C)c(O)c(C(C)(C)C)c3)c2cc1C	/	/	22%	?	-51*
CCOC(=O)C1=CCC2C(=O)N(CC)C(=O)C12 (centres undefined)	/	/	/	/	47
CCOc1ccc(/C=C2/Sc3ccc(C(=O)N4CCN(C(=O)c5ccco5)CC4)cc3N(C)C2=O)cc1OC	-12%	9%	/	/	/
COc1ccc(-c2csc(NCCc3nc4cc(Cl)c(Cl)cc4n3CCCO)n2)cc1	/	/	?	-4%	-58*
NS(=O)(=O)c1ccc(NC(=O)CN2CCN(S(=O)(=O)c3cccs3)CC2)cc1	/	/	-1%	-66%	19
SMILES	Gal4-VP16 FLuc	RORg inh	MCF10A rereplic	SW480 rerep	IL-1B inflam inh
Cc1ccc(-n2c(C)csc2=N)cc1	-15%	?	-19%	?	28
CC(=NNC(=O)c1ccncc1)c1ccc2ccccc2c1O	/	/	18µM*	2.3µM*	84
O=C1c2ccccc2-c2onc3ccc(N4CCCC4)c1c23	-9%	?	?	?	?
COCCN1C(=O)N[C@@H](CCc2ccccc2)C(C(=O)OC)=C1C	-12%	-10%	/	/	/
Cc1cc(C)nc(Nc2nc3ccccc3o2)n1	-1%	-7%	-16%	-40%	-76*
CCC1Oc2ccc(C)cc2N(CC(=O)N(Cc2cccnc2)Cc2ccc(C)o2)C1=O (centres undefined)	?	14µM*	18%	14%	?
O=C(OC(C(=O)c1c[nH]c2ccccc12)c1ccccc1)c1cnccn1 (centres undefined)	-11%	0%	-27%	-10%	-3
Cc1ccc(S(=O)(=O)NC2=C(N3CCN(c4ccccc4F)CC3)C(=O)c3ccccc3C2=O)cc1	-9%	11%	14%	1%	-64*!
CCOC(=O)C1=C(CC)Nc2ccccc2N=C1NC(=O)Nc1ccc(Cl)c(Cl)c1	?	-15%	6.5µM*	?	-74*
Cc1c(NC(=S)NC(=O)c2ccc(-c3ccc(Cl)cc3)o2)cccc1C(=O)O	-17%	19%	?	-15%	26
Cc1cccc(N/C(N)=N/c2nc(C)cc(=O)[nH]2)c1	-18%	20%	-9%	-5%	-10
C(=N\Nc1nc(N2CCCCCC2)nc(N2CCCCCC2)n1)/c1ccccc1	?	8.9µM*	-2%	4%	0
Cn1c(Oc2cccnc2CN2CCCC2)nc2cc(-c3cccc(C(F)(F)F)c3)sc2c1=O	/	/	/	/	-26
N#CC1=C(N)NC(=S)C(C(N)=O)C1c1ccccc1F (centres undefined)	?	?	?	21µM*	?
C[C@@H]1CN([C@H](C)CO)S(=O)(=O)c2ccc(C#Cc3ccccc3F)cc2O[C@H]1CN(C)C(=O)c1ccc2c(c1)OCO2	/	/	/	/	-74*
COc1ccc(F)cc1CN1CCN(c2cc(C)nc3c4c(C)cc(C)nc4nn23)CC1	?	20µM*	/	/	/
O=C(CCN1CCN(c2ccccc2F)CC1)Nc1cccc(F)c1	-1%	-3%	-6%	-2%	9
S=C(NCCCc1ccccc1)NC1CCCCC1	7.1µM*	4.5µM*	8%	?	-89*
Cc1ccc(-n2nc3c(=O)n(CCCC(=O)NCc4cccc(F)c4)nc(C)c3c2C)cc1	-5%	11%	3%	3%	-3
